From PubChem
sEH inh – soluble epoxide hydrolase inhibitors, primary screen, biochemical, human sEH; recombinant human sEH enzymatic activity assay; 91,000 tested, 0.34% active; Bifunctional epoxide hydrolase 2 (Homo sapiens), P34913; inhibition, % at 2 µM; AID 707, 2007; in the data active = inhibition above about 80%
Target sequence (P34913 whole entry, looked up): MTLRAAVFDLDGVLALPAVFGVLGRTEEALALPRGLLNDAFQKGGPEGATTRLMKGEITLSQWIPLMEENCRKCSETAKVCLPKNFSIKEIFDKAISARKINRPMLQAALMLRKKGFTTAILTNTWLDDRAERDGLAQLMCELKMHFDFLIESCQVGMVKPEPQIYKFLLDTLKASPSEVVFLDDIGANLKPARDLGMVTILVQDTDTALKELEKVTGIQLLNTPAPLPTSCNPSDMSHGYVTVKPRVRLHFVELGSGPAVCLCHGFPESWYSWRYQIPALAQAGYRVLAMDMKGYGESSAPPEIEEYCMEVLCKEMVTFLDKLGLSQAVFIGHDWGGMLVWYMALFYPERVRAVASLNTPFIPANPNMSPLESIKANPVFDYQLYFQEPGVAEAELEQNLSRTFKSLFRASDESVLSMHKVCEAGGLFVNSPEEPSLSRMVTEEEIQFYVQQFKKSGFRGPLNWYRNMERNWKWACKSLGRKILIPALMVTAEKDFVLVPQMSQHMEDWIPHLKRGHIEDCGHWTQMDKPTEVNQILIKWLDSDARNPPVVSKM
CYP2C19 act – human CYP2C19 activators, primary screen, biochemical, luminescence | recombinant CYP2C19, luciferin-H EGE luminescence; stronger effect = higher value; 0 = fully inhibited enzyme, 1 = untreated enzyme | activation factor at 5 µM | Cytochrome P450 2C19 (Homo sapiens), P33261 | AID 1025, 2008 | 96,000 tested, under 10 active;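 active = activation factor of at least 2 at 5 µM in the primary screen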;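 also: 0 = wells with 2.5 mM tranylcypromine and 1 = vehicle-only wells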
CYP2C9 inh – blockers of cytochrome P450 2C9 activity – biochemical, luminescence, ADME assay, primary screen; CYP2C9 Supersomes, luciferin-H conversion; inhibition, % at 5 µM; 96,000 tested, 20% active;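 active = blocking of liver enzyme CYP2C9 beyond about 50% at 5 µM, limit read from the data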
sEH act – soluble epoxide hydrolase activators, primary screen, biochemical, human sEH; AID 717, 2007; activation, % at 2 µM; 91,000 tested, 0.04% active; Bifunctional epoxide hydrolase 2 (Homo sapiens), P34913; purified human sEH enzymatic activity, activator screen; in the data active = activation above about 37%
CYP2C9 act – human CYP2C9 activators, primary screen, biochemical, luminescence; 96,000 tested, 1.4% active; Cytochrome P450 2C9 (Homo sapiens), P11712; recombinant CYP2C9, luciferin-H conversion; stronger effect = higher value; factor 1 = untreated enzyme, 0 = blocked; activation factor at 5 µM; AID 1024, 2008;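 active = activation factor of 2 or more for CYP2C9 at a 5 µM dose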;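 also: 0 = sulfaphenazole-blocked wells and 1 = vehicle-only wells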
CYP2C19 inhib – blockers of cytochrome P450 2C19 activity – biochemical, luminescence, ADME assay, primary screen; CYP2C19 Supersomes, luciferin-H EGE luminescence, 30 min; 96,000 tested, 21% active; inhibition, % at 5 µM;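 active = CYP2C19 inhibition above a set limit at 5 µM in the primary screen, cut at about 50% in these data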;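 also: plate controls were negative control wells for no effect and 2.5 mM tranylcypromine positive control for full effect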
The depositor's hits bear a star; . = not tested or not shown. In the library only some 27% were active in any assay of this set; here they are far more common.

SMILES | sEH inh | CYP2C19 act | CYP2C9 inh | sEH act | CYP2C9 act | CYP2C19 inhib
FC(F)(F)c1ccc2c(c1)ncn2C1CCN(Cc2nnnn2C2CCCCC2)CC1 | 0 | 0.1 | 69* | 0 | 0.3 | 88*
O=C1CC(N2CC=C(c3ccccc3)CC2)C(=O)N1c1ccc(F)cc1 (stereo not given) | . | 0.9 | 62* | . | 0.4 | 8
Cc1cccc(CS(=O)(=O)Cc2ccc(C(=O)N3CCC4(CC3)OCCO4)o2)c1 | . | 0.7 | 58* | . | 0.4 | 33
CC(=NCc1cccnc1)c1c(O)n(-c2ccccc2)c(=O)[nH]c1=O | 3 | 0.4 | 17 | -2 | 0.8 | 57*
COc1ccc(C(CC(=O)N2CCC3(CC2)OCCO3)NS(=O)(=O)c2ccc(F)cc2)cc1 (stereo not given) | . | 1 | 7 | . | 0.9 | 1
C=CCN1C(=O)NC(=O)/C(=C/c2ccc(OC)c(CSc3ccccn3)c2)C1=O | 10 | 0.5 | 19 | -8 | 0.8 | 52*
O=C(CN1CCN(Cc2cccc(Cl)c2)C1=O)N1CCC2(CC1)OCCO2 | 11 | 1.2 | 5 | -12 | 0.9 | -18
C=CCn1c(O)c(C(CC)=Nc2ccc(N(CC)CC)cc2)c(=O)[nH]c1=O | -15 | 1.1 | 2 | 12 | 1 | -6
N#CC1=C(N)Oc2c(c(=O)oc3ccccc23)C1c1ccncc1 (stereo not given) | 8 | 0.4 | 96* | -8 | 0 | 57*
CC(=O)OC1(c2ccc(C)cc2)CN2CCC1c1ccccc12 (stereo not given) | -7 | 0 | -27 | 8 | 1.3 | 99*
CCn1ncc(/C=C2/CC3C4CC=C5CC(O)CCC5(C)C4CCC3(C)C2=O)c1C (stereo not given) | 18 | . | . | -15 | . | .
S=C(c1ccc(Cl)cc1)N1CCOCC1 | -2 | 0.3 | 10 | 3 | 0.9 | 66*
O=C(c1ccccc1F)c1cn(CC(=O)N2CCCCC2)c2ccccc12 | -20 | 0.2 | 30 | 17 | 0.7 | 80*
COc1ccc(CNCC(=O)N2CCC3(CC2)OCCO3)cc1 | . | 0.7 | -4 | . | 1 | 30
Cc1cc(C)c(C(=O)CN2CCOCC2)c(C)c1 | 0 | 0.8 | -14 | -4 | 1.1 | 15
O=c1[nH]c(=O)n(C2CCCCCC2)c(O)c1C=NCC1CCCO1 (stereo not given) | 6 | 0.9 | 2 | -6 | 1 | 9
CCCCCSc1cc(OC)c(CCNC)cc1OC | 17 | 0.4 | 11 | -16 | 0.9 | 62*
CC(C)N1C(=O)CC2(CC[N+](C)(CCOC(=O)C(O)(c3ccccc3)c3ccccc3)CC2)C1=O (stereo not given) | 2 | 1 | -3 | 0 | 1 | -3
CC(=O)OC1(Cc2ccccc2)CN2CCC1c1ccccc12 (stereo not given) | 5 | 0.3 | 60* | -3 | 0.4 | 74*
CCOC(=O)Cn1cc(C(=O)c2ccccc2F)c2ccccc21 | -6 | 0.3 | 48 | 5 | 0.5 | 68*
Cc1nnc2n1-c1ccc(Br)cc1C(c1ccccc1Cl)=NC2 | 1 | 1 | 13 | -2 | 0.9 | -1
COc1ccc(C2NCc3ccc4c(c3-n3cccc32)OCO4)cc1O (stereo not given) | 11 | 0.3 | -6 | -8 | 1.1 | 68*
O=C1C2CCCN2C(c2cccnc2)N1c1nccs1 (stereo not given) | . | 1.1 | -2 | . | 1 | -7
O=C(c1cccn2c(=O)c3ccc(Cl)cc3nc12)N1CCC2(CC1)OCCO2 | -5 | 0.9 | 14 | 8 | 0.9 | 14
CCC(=NCc1ccc2c(c1)OCO2)c1c(O)n(C)c(=O)n(C)c1=O | . | 0.7 | 62* | . | 0.4 | 29
CCOC(=O)C1=C(N)Oc2ccccc2C12C(=O)N(CC(=O)OC)C(CC(=O)OC)=C2C(=O)OC (stereo not given) | 2 | 1 | 8 | 1 | 0.9 | 1
O=c1[nH]c(=S)n(CCC2=CCCCC2)c(O)c1C=NCc1cccnc1 | 16 | 0.9 | 4 | -14 | 1 | 12
CCCCCCn1c(N)c(C(=O)NCCN2CCOCC2)c2nc3ccccc3nc21 | 6 | 0.5 | 34 | -8 | 0.7 | 54*
